TGFb SMAD3 inh: qHTS for Inhibitors of TGF-b | HepG2 CAGA-GFP TGF-b/SMAD3 reporter, GFP fluorescence, 18 h; TGF-beta stimulated, 500 pg/mL final | Potency, µM (series often up to 46.1 µM), for inactives: at the highest dose activity, negative = inhibition, hits mostly inhibitors | 410,000 compounds, 1.2% hits | AID 588855, 2011; also: potency is read from the fitted curve at half-maximal effect; % is scaled to controls: 0 for no effect and ±100 for the full control effect; nearly all actives have a fitted effect of over 65% in size
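Using HEPG2 CAGA-GFP reporter cells at 1000 cells/well, we pinned test compounds, stimulated with recombinant TGF-beta (500 pg/mL final) and measured total well GFP after 18 h.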
HepG2 tox: qHTS for Inhibitors of TGF-b: Cytotox Counterscreen. HepG2 CAGA-GFP viability, ATP luminescence, 18 h. Potency, µM (titrated, usually from 46.1 µM), without a hit: at the highest dose activity change, negative = cytotoxicity, actives largely listed as cytotoxic. 410,000 compounds, 0.76% hits. AID 588856, 2011; also: potency is read from the fitted curve at half-maximal effect
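HepG2 CAGA-GFP cells (1000/well, DMEM with 1% FBS) received compound, then TGF-beta at 500 pg/mL final, and were incubated 18 hours at 37 degrees C. Viability was read by CellTiter-Glo luminescence. Media-only wells were set as complete cell-killing and DMSO as no toxicity.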
HT1080NT lethal: qHTS for induction of synthetic lethality in tumor cells producing 2HG: qHTS for the HT-1080-NT fibrosarcoma cell line | HT-1080-NT fibrosarcoma viability, CellTiter-Glo ATP luminescence, 48 h | Potency, µM (highest dose often 46.1 µM), without a hit: at the highest dose activity, negative = less viability, usual class: cytotoxic | 360,000 compounds, 1.6% hits;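 also: NT is the 2HG producing partner of a matched IDH1 knockdown line; potency is read from the fitted curve at half-maximal effect; 0% = DMSO-treated cells and -100% = media-only wells without cells; nearly all actives have a fitted effect of over 55% in size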
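HT-1080-NT; 750 cells/well; 5% FBS RPMI; 48 h compound, 37 degrees C; CellTiter-Glo luminescence; curve fitting and curve-class assignment.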
HT1080 IDH1KD tx: qHTS for induction of synthetic lethality in tumor cells producing 2HG: qHTS for the HT-1080-IDH1KD cell line; HT-1080 IDH1 knockdown viability, ATP luminescence, 48 h; Potency, µM (top dose mostly 46.1 µM), for inactives: at the highest dose activity, negative = toxicity, actives largely listed as cytotoxic; 360,000 compounds, 2% hits;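 also: potency is read from the fitted curve at half-maximal effect; 0% = DMSO wells and -100% = cell-free medium wells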
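Using the IDH1-knockdown HT-1080 line run in the same batch and compound series as the NT line, viability after 48 h at 37 °C was determined by CellTiter-Glo luminescence and expressed as % activity.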
Giardia killer: Small Molecules that selectively kill Giardia lamblia: qHTS; 340,000 compounds, 0.15% hits; activity change, % at 7.66 µM, hits read low; AID 540267, 2011; Giardia lamblia trophozoite viability; in the data active = activity change below about -80%; inconclusive = between about -30% and that limit;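 also: parasites exposed to compound for two days anaerobically before the ATP read; % is scaled to controls: 0 for no effect and ±100 for the full control effect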
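Luminescence from cellular ATP indicates surviving trophozoites (100 cells/well) following 48 hrs anaerobic compound treatment at 37 deg C; signal develops 15-30 min at room temperature.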
IL1B secr inh: qHTS for Inhibitors of Inflammasome Signaling: IL-1-beta AlphaLISA Primary Screen; THP-1 LPS/ATP IL-1B secretion, AlphaLISA, 16 h; active compounds read low; activity change, % at 57.5 µM; 360,000 compounds, 4.7% hits; AID 743279, 2014; in the data active = activity change below about -50%; inconclusive = mostly about -30% to -49%; also: % is scaled to controls: 0 for no effect and ±100 for the full control effect
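Secreted IL-1B measured by AlphaLISA bead assay after 16 h compound exposure of THP-1 cells; compounds (final up to 57.5 uM) added 1 h before LPS (250 ng/mL) and ATP (1.25 mM) stimulation; lower signal means less secretion.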
Numbers without * were called inactive; [ ] = remark or other dose. Sampled rows, rich in hits. Any-hit rate of the full collection: about 6.5%. Unless noted, calls follow the shape of the dose curve; as a rule, active = well fitted curve in the direction sought with a large enough effect; inconclusive = small, poorly fitted or top-dose-only effect, or another doubt; inactive = no such curve, though single readings can be large; an effect the other way counts as inactive or inconclusive.

Screening COCCNC(=O)C1(C)CCCN(C(=O)COc2ccccc2)C1 (stereo not given) returned TGFb SMAD3 inh 14%, HepG2 tox -10%, HT1080NT lethal inconclusive, HT1080 IDH1KD tx 5% and IL1B secr inh -85*.
Screening CC1(C)C(=O)C=CC(=O)C(C)(C)C(=O)C=CC(=O)C(C)(C)C2=CC=C(O2)C(C)(C)C(=O)C=CC1=O returned TGFb SMAD3 inh -6%, HepG2 tox -15%, HT1080NT lethal 0%, HT1080 IDH1KD tx inconclusive, Giardia killer -1 and IL1B secr inh -97*.
Screening O=C(Cc1ccc(Br)cc1)NC1CCN(Cc2ccccc2)CC1 returned TGFb SMAD3 inh 5%, HepG2 tox -20%, HT1080NT lethal -1%, HT1080 IDH1KD tx -23%, Giardia killer -4 and IL1B secr inh inconclusive.
For COc1ccc(CC(=O)OCc2cc3ccc(C)cc3[nH]c2=O)cc1 the results were TGFb SMAD3 inh inconclusive, HepG2 tox 28%, HT1080NT lethal -1%, HT1080 IDH1KD tx 5%, Giardia killer 3 and IL1B secr inh 10.
For C[C@@H]1CC=C[C@H]2[C@H]1C(=O)N(Cc1ccccc1)[C@H]2c1ccoc1 the results were TGFb SMAD3 inh inconclusive, HepG2 tox -24%, HT1080NT lethal -3%, HT1080 IDH1KD tx -9%, Giardia killer -3 and IL1B secr inh 23.
For Cc1ccc(CNCCC2=CCCCC2)cc1 the results were TGFb SMAD3 inh 22%, HepG2 tox -45%, HT1080NT lethal -2%[9.24 µM], HT1080 IDH1KD tx inconclusive, Giardia killer -19 and IL1B secr inh -69*.
`C=CCNC(=O)c1cc(-c2ccncc2)nc2c(C)cc(C)cc12` gave TGFb SMAD3 inh -25%, HepG2 tox -25%, HT1080NT lethal inconclusive, HT1080 IDH1KD tx -2%, Giardia killer 28 and IL1B secr inh -29.
Cc1c(C2(O)CCCCC2)[nH]c2ccc(C#N)cc12 was read as TGFb SMAD3 inh inconclusive, HepG2 tox -16%, HT1080NT lethal 0%, HT1080 IDH1KD tx -11%, Giardia killer 30 and IL1B secr inh 1.
For CCC1CCCCN1CCCNC(=O)c1ccc2c(c1)N(Cc1ccc(F)cc1)C(=O)c1ccccc1S2=O (stereo not given) the results were TGFb SMAD3 inh inconclusive, HepG2 tox -59%, HT1080NT lethal 21µM*, HT1080 IDH1KD tx 23µM*, Giardia killer 33 and IL1B secr inh -58*.
Screening COC(=O)c1ccc2nc(-c3ccc(F)cc3)c(Cc3ccccc3OC)n2c1 returned HT1080NT lethal 13%, HT1080 IDH1KD tx 9% and IL1B secr inh 24.
For COc1cccc(/C=C/C(=O)OCC(=O)NCC2CCCO2)c1OC (stereo not given) the results were TGFb SMAD3 inh -3%, HepG2 tox 9%, HT1080NT lethal 23%, HT1080 IDH1KD tx 10%, Giardia killer -8 and IL1B secr inh 17.
`CCCc1nc(SCC(=O)N2CCCC2)c2ccccc2n1` gave TGFb SMAD3 inh -3%, HepG2 tox -6%, HT1080NT lethal -2%, HT1080 IDH1KD tx 0%, Giardia killer -8 and IL1B secr inh 1.
For CCCCN(CCCC)Cc1ccc(C(=O)NN)o1 the results were TGFb SMAD3 inh -1%, HepG2 tox -15%, HT1080NT lethal 6%, HT1080 IDH1KD tx 6%, Giardia killer -28 and IL1B secr inh -4.
Screening c1cc2c(cc1C1CCCCC1)c1c3n2CCCNC3CCC1 (stereo not given) returned TGFb SMAD3 inh 0%, HepG2 tox 13µM*, HT1080NT lethal 16µM*, HT1080 IDH1KD tx 21µM*, Giardia killer -14 and IL1B secr inh -83*.
Cc1c(NC(=S)NC(=O)c2cccc([N+](=O)[O-])c2)c(=O)n(-c2ccccc2)n1C was read as TGFb SMAD3 inh -7%, HepG2 tox -3%, HT1080NT lethal -3%, HT1080 IDH1KD tx 1%, Giardia killer 2 and IL1B secr inh -6.
For COc1ccc(-n2c(-c3ccc(Br)cc3)c[n+]3c2SC(C)C3)cc1 (stereo not given) the results were TGFb SMAD3 inh -18%, HepG2 tox -5%, HT1080NT lethal inconclusive, HT1080 IDH1KD tx inconclusive, Giardia killer -7 and IL1B secr inh -97*.
`CN(C)CCN(C)Cc1ccccc1Sc1cccc2ccccc12` gave TGFb SMAD3 inh inconclusive, HepG2 tox -110%, HT1080NT lethal inconclusive, HT1080 IDH1KD tx inconclusive, Giardia killer 14 and IL1B secr inh -105*.
COc1ccc(CC(N)c2csc(NC(=O)Nc3ccccc3C(C)(C)C)n2)cc1 (stereo not given) was read as TGFb SMAD3 inh inconclusive, HepG2 tox -99%, HT1080NT lethal inconclusive, HT1080 IDH1KD tx inconclusive and IL1B secr inh -52*.
`COC(=O)c1oc2ccccc2c1NC(=O)CN1CCCC1` gave TGFb SMAD3 inh -2%, HepG2 tox 6%, HT1080NT lethal 0%, HT1080 IDH1KD tx 0%, Giardia killer 5 and IL1B secr inh -9.
Screening CCOc1ccc(OCC(=O)Nc2cccc(S(=O)(=O)NC3=NCCC3)c2)cc1 returned TGFb SMAD3 inh -8%, HepG2 tox -2%, HT1080NT lethal -13%, HT1080 IDH1KD tx -23%, Giardia killer -22 and IL1B secr inh 37.
Cc1ccc(-n2nnnc2CNC(=O)c2ccc([N+](=O)[O-])o2)cc1C was read as TGFb SMAD3 inh inconclusive, HepG2 tox -108%, HT1080NT lethal -22%, HT1080 IDH1KD tx inconclusive, Giardia killer inconclusive and IL1B secr inh -102*.
`CCN(CC)S(=O)(=O)c1cccc(C(=O)N[C@H](C(=O)Nc2nc3ccccc3s2)C(C)C)c1` gave TGFb SMAD3 inh inconclusive, HepG2 tox -28%, HT1080NT lethal -26%, HT1080 IDH1KD tx -24%, Giardia killer -1 and IL1B secr inh -22.
Screening Cc1ccc(-c2csc(N=C(N)N)n2)cc1 returned TGFb SMAD3 inh -6%, HepG2 tox -12%, HT1080NT lethal -14%, HT1080 IDH1KD tx inconclusive, Giardia killer 22 and IL1B secr inh -61*.
O=C(/C=C/c1cccnc1)c1ccccc1O was read as TGFb SMAD3 inh 14%, HepG2 tox -14%, HT1080NT lethal -11%, HT1080 IDH1KD tx -13%, Giardia killer -10 and IL1B secr inh -2.

Compound activity (PubChem)
